Screening results deposited in PubChem by National Center for Advancing Translational Sciences (NCATS).
An excerpt weighted towards active compounds, which were near 7.6% of everything screened.
Giardia kill: kills Giardia lamblia. actives 0.15% (n = 340,000). Giardia lamblia trophozoite viability. activity change, % at 7.66 µM, hits read low. AID 540267; in the data active means activity change below about -80%; inconclusive means between about -30% and that limit;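 further: parasites exposed to compound for two days anaerobically before the ATP read; on the % scale 0 is the no-effect control and ±100 the full control effect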
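Each well holds 100 Giardia trophozoites and compound. After two days (48 hrs) at 37 deg C in anaerobic conditions, ATP is quantified by luminescence.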
BRCA1 expr act: increases BRCA1 expression; MCF7-BRCA1-FFLuc reporter, luminescence, 48 h; response scale: scaled: vehicle 0%, 10 µM genistein 100%; Potency, µM (titrated, usually from 46.1 µM), for inactives: at the top dose activation, hits mostly activators; actives 1.1% (n = 380,000); further: potency means the concentration at half of the fitted maximal effect; nearly all actives have a fitted effect of over 80% in size
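MCF7-BRCA1-FFLuc, 2000 cells/well; 2 h attach, 37 °C/5% CO2; compound 48 h; luciferase substrate 15 min; luminescence end-point. Norm. to genistein 10 microM max activation and DMSO; concentration-response curves fitted.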
VP16 counter: counter-screen for ROR gamma inhibitors: Gal4-VP16 reporter | Drosophila S2 Gal4-VP16 UAS-luciferase, luminescence, 20 h | Potency, µM (titrated, usually from 53.6 µM), for inactives: at the top dose activity, negative = inhibition, usual class: inhibitors | actives 3.5% (n = 310,000);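 further: Gal4-VP16 expression switched on by copper sulfate through the metallothionein promoter; potency means the concentration at half of the fitted maximal effect; on the % scale 0 is the no-effect control and ±100 the full control effect; nearly all actives have a fitted effect of over 50% in size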
RORgamma inh: ROR gamma (mouse) transcription inhibition; P51450; Drosophila S2 Gal4-RORgamma UAS-luciferase reporter, 20 h; Potency, µM (doses to about 53.6 µM), for inactives: top-dose activity change, negative = inhibition, hits mostly inhibitors; actives 5.4% (n = 310,000); AID 2551; further: potency means the concentration at half of the fitted maximal effect; on the % scale 0 is the no-effect control and ±100 the full control effect; nearly all actives have a fitted effect of over 60% in size
Target sequence (P51450 whole entry, looked up, the tested form may be a part): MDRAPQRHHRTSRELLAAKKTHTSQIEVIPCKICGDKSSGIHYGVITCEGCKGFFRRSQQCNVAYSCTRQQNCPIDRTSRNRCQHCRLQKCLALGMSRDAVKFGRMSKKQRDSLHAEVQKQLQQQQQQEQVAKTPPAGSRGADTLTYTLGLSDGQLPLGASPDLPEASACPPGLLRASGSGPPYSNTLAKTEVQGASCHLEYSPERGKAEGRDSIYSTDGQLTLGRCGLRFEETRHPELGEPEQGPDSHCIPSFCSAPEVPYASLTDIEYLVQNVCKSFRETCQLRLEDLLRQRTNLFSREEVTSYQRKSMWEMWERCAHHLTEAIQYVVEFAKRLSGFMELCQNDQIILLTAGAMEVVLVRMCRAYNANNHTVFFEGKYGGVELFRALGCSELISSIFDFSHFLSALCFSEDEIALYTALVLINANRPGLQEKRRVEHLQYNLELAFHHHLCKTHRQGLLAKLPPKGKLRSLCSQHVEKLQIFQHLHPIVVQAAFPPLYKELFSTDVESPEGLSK
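Luciferase reporter read in Schneider cells carrying Gal4-RORγ (mouse) and UAS-Photinus luciferase; cells given compound 1 h before 700 uM copper sulfate induction, then incubated 20 h at ambient temperature.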
p53 reactivation: mutant p53 re-activation in reporter cells | H1299 p53-A138V BP100-luciferase reporter, luminescence, 24 h | Potency, µM (top dose mostly 92.2 µM), for the others: at the highest dose activity change, positive = activation, usual class: activators | actives 0.063% (n = 320,000); further: potency means the concentration at half of the fitted maximal effect; % of control where 0% means no effect; nearly all actives have a fitted effect of over 45% in size
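H1299 (p53-null), stable ts p53-A138V + BP100-Luc; 1000 cells/well, Opti-MEM/10% FBS; cpd 4 pt, 1:5; 24 h, 37 deg C, 5% CO2; detection reagent 10 min RT; luminescence.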
ELG1 repair inh: blocks ELG1-dependent DNA repair in HEK293T cells | HEK293T ELG1-luciferase reporter, luminescence, 16 h; DNA damage induced by 5-fluorouridine | Potency, µM (series often up to 46.1 µM), for the others: top-dose activity change, negative = inhibition, actives largely listed as inhibitors | actives 2.3% (n = 330,000) | AID 504467; further: potency means the concentration at half of the fitted maximal effect; on the % scale 0 is the no-effect control and ±100 the full control effect; nearly all actives have a fitted effect of over 55% in size
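Cells (2,000 per well) received 5-fluorouridine plus test compound or DMSO and were incubated 16 hr at 37 °C, 5% CO2. Luciferase activity was read by luminescence 30 min after ONE-Glo addition; signal suppression marked inhibition of damage-induced ELG1 function.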
* marks the source's active call; other numbers are inactive results; ? = inconclusive; nt = not tested or not shown; [ ] = remark or other dose. Unless noted, the call rests on the fitted dose curve; in most records, active means well fitted curve in the direction sought with a large enough effect; inconclusive means small, poorly fitted or top-dose-only effect, or another doubt; inactive means no such curve, though single readings can be large; an effect the other way counts as inactive or inconclusive.

SMILES	Giardia kill	BRCA1 expr act	VP16 counter	RORgamma inh	p53 reactivation	ELG1 repair inh
N/C(=N\OC(=O)CSc1ccccc1)c1ccccn1	8.0	6.31µM*	5.8%	-5.5%	10.5%	?
Cc1cc(OCc2cc(C(=O)N(C)Cc3ccccn3)no2)cc(C)c1Cl	-18.2	11.2µM*	?	19.5%	2.8%	?
Cc1cccc(NC(=O)COC(=O)c2cccc3c2C(=O)c2ccccc2C3=O)c1C	0.2	-53.0%	-14.9%	-39.3%	-7.1%	20.6µM*
CCc1ccc(-c2cc(C(=O)N/N=C/c3ccco3)[nH]n2)cc1	9.4	16.8%	2.2%[10 µM]	20µM*	-0.1%	8.0%
COc1ccc(-c2c[n+](CC(=O)c3ccccc3)c3n2CCCCC3)cc1	-8.5	-35.2%	-10.2%	6.1%	-0.5%	14.6µM*
Cc1cc(-c2cc(C(=O)Nc3ccccc3)on2)nc(NCC2CC2)n1	-1.1	7.6%	nt	nt	nt	nt
CC(=O)c1ccc(N2CCN(C(=O)CCN3C(=S)NC(C)(C)CC3C)CC2)cc1 (configuration not stated)	6.8	-1.4%	22.7%	?	-4.5%	1.7%
Cc1ccc(Nc2nc(CSc3nnc(-c4ccncc4)n3C)cs2)cc1	?	?	?	15.8µM*	?	?
Oc1ccc(-c2cn3cc(C(F)(F)F)ccc3n2)cc1	?	-7.1%	8.91µM*	2.24µM*	?	?
O=[N+]([O-])c1cccc(S(=O)(=O)NCc2ccncc2)c1	9.5	-19.0%	10µM*	23.4%	-1.9%	?
COc1ccc(CCNc2oc(-c3ccccc3OC)nc2C#N)cc1OC	25.1	-12.7%	-4.2%	10.2%	-8.6%	-23.1%
CC(NC(=S)NC1CCCCC1)c1ccccc1 (configuration not stated)	0.5	-10.6%	?	-17.9%[1.91 µM]	nt	-6.0%
O=C(NCCN1CCN(c2ccccc2Cl)CC1)Nc1ccccc1	24.8	4.2%	5.2%	-22.7%[1.91 µM]	?	-14.4%
O=C(Cc1ccc(NC(=O)N2CCCCc3ccccc32)cc1)NCc1ccccc1Br	nt	0.0%	nt	nt	nt	nt
COc1cc([N+](=O)[O-])cc(/C=N/NC(=O)c2cncc(Br)c2)c1O	8.9	-67.9%	?	2.82µM*	13.4%	23.1µM*
O=C(Oc1c(CN2CCOCC2)cc(Cl)c2cccnc12)c1ccccc1	-20.3	-64.1%	5.01µM*	1.78µM*	9.2%	23.1µM*
O=[N+]([O-])c1ccccc1S(=O)(=O)Oc1ccc(/C=N/n2cnnc2)cc1	-80.8*	-22.3%	-1.1%	15.4%	8.1%	-19.8%
CC(C)C[C@H]1CNC(=S)N1CC1CCN(CC2CCCC2)CC1	-10.6	-5.6%	nt	nt	nt	nt
CCCCn1c(N)c(N(CC)C(=O)c2cc(S(=O)(=O)N3CCN(CC)CC3)ccc2Cl)c(=O)[nH]c1=O	-10.4	-7.4%	-2.3%	-22.0%	-3.2%	20.7%
Cc1ccc(-c2noc(N=O)c2NO)cc1	-2.8	-37.0%	0.631µM*	0.708µM*	9.6%	?
O=C(C1CCN(S(=O)(=O)c2ccc3c(c2)OCCO3)CC1)N1CCc2ccccc21	7.0	-5.3%	0.8%	15.7%	-0.5%	23.1µM*
CCOC(=O)N1CCN(C(=S)NC(=O)c2ccc(F)c(F)c2)CC1	3.8	-10.6%	1µM*	0.631µM*	-1.3%	1.8%
Cc1csc(NC(=O)c2c(-c3ccccc3)noc2C)n1	1.7	0.6%	2.5%	12.5%	3.1%	-3.6%
CC(=O)Nc1ccc(/C=N/NC(=S)NC(C)C)cc1	-10.1	-42.3%	-17.1%	15.8µM*	3.7%	14.5%
COc1cc2c(C#Cc3cccnc3)c(-c3ccsc3)oc(=O)c2cc1OC	-13.7	0.0%	nt	nt	-2.0%	?
SMILES	Giardia kill	BRCA1 expr act	VP16 counter	RORgamma inh	p53 reactivation	ELG1 repair inh
COc1c(F)cccc1C1=CC(=O)C[C@H](c2ccc(F)cc2)C1	nt	0.5%	nt	nt	nt	nt
Cc1sc2nc(CN(C(=O)NCc3ccccc3)C3CCCC3)[nH]c(=O)c2c1C	-22.4	-46.9%	?	4.47µM*	-1.5%	?
O=C(N/N=C/c1ccccn1)c1cc(-c2ccc3ccccc3c2)n[nH]1	18.6	-26.6%	15.8µM*	15.8µM*	-10.5%	?
N#C/C(=C(/O)CN1CCN(c2ccccc2F)CC1)c1nc(-c2ccccc2)cs1	-27.1	-27.4%	2.5%	-18.2%	3.3%	-12.1%
COc1ccc2c(c1)C(c1cccs1)=NNC(c1ccncc1)=N2	-29.9	-20.1%	5.5%	9.7%	-3.8%	?
CCc1ccc(S(=O)(=O)c2cn(CC(=O)Nc3ccc(C)cc3)c3ccccc3c2=O)cc1	nt	-31.4%	nt	nt	nt	nt
COc1cc(/C=N/N(C)C)ccc1OC(=O)c1ccco1	11.9	-11.9%	2.6%	13.5%	-0.3%	-1.6%
CC(=O)Nc1ccc(S(=O)(=O)NCCSCc2cccc(Cl)c2)cc1	-2.0	-30.8%	-2.4%	6.2%[10 µM]	-2.4%	-24.2%
Cc1ncc([N+](=O)[O-])n1CCOC(=O)Nc1ccc(Cl)c(Cl)c1	-89.7*	-25.0%	-16.1%	39.5%	-14.1%	1.4%
CCc1ccc(/C=C/C(=O)c2c(C)cc(C)[nH]c2=O)cc1	-24.1	-83.5%	?	?	-29.3%	20.6µM*
CCc1cc(C(=O)NNC(=S)Nc2ccccc2C)cs1	3.0	10µM*	?	-1.0%	?	?
N#CC1=C(N)SC(N)=C(C#N)C1c1ccoc1	nt	nt	18.4%	-4.8%	4.7%	-13.2%
CC(C)CNC(=O)COC(=O)CCC(=O)c1ccc(Cl)cc1	10.4	0.0%	-4.7%	-20.0%	0.3%	14.3%
Cc1ccc(NC(=S)N/N=C/c2cccn2Cc2ccccc2F)cc1	27.9	-10.4%	1.12µM*	0.355µM*	6.3%	2.4%
COc1cccc(NC(=O)CN(C)C(C)C(=O)Nc2ccc(C(C)=O)cc2)c1 (configuration not stated)	-16.1	-12.9%	5.7%	9.2%	-1.2%	-24.2%
CC1=C(C(N)=O)C(c2ccc(C(C)C)cc2)n2nc(SCc3ccccc3)nc2N1 (configuration not stated)	nt	3.4%	nt	nt	nt	nt
Cc1cc(Nc2ccc(C)c(Cl)c2)nc(N2CCOCC2)n1	4.5	19.0%	-10.5%	30.4%	-3.3%	20.6µM*
Cc1cc(NC(=O)c2cncc(Br)c2)ccc1NC(=O)c1cc2ccccc2o1	-17.7	-80.3%	11.2µM*	?	2.1%	?
